Test results published in PubChem BioAssay (NCI).
About 79,000 compounds went through this panel and 15% of them were active in at least one assay; those are over-represented in the sample as a whole. A number with no mark means an inactive call. Calls of active or inactive are those of the source. Rule as the data show it: active = growth inhibition above about 70%; inactive = the rest.

How the values were obtained:
[1] = NCI Yeast Anticancer Drug Screen. Data for the rad50 strain (AID 155);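 also: 0% = growth of vehicle-only cultures of the same strain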; conditions: S. cerevisiae rad50 strain growth inhibition; at 50.0 µM; stronger effect = higher value
Summary of the method: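 Compounds were tested on a yeast strain with an engineered DNA damage repair alteration; the reported value is growth inhibition normalised to vehicle treatment.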

[2] = NCI Yeast Anticancer Drug Screen. Data for the mec2-1 strain (AID 157); conditions: S. cerevisiae mec2-1 strain, at 50.0 µM, stronger effect = higher value
Summary of the method: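 Readout is yeast growth inhibition, normalised to vehicle-treated controls, in the mec2-1 strain exposed to compound.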

[3] = NCI Yeast Anticancer Drug Screen. Data for the sgs1 mgt1 strain (AID 161);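 also: 0% = growth of cultures given vehicle only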; conditions: S. cerevisiae sgs1 mgt1 strain, at 50.0 µM, stronger effect = higher value
Summary of the method: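 Percent growth inhibition was derived by comparing compound-exposed mutant yeast with vehicle-exposed cultures. The strain carries alterations in DNA damage repair.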

[4] = NCI Yeast Anticancer Drug Screen. Data for the cln2 rad14 strain (AID 165);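 also: 0% = growth equal to vehicle treated cultures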; conditions: S. cerevisiae cln2 rad14 strain, at 50.0 µM, stronger effect = higher value
Summary of the method: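 Relative to vehicle controls, growth inhibition of compound-treated cln2 rad14 yeast was recorded.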

[5] = NCI Yeast Anticancer Drug Screen. Data for the bub3 strain (AID 167); conditions: S. cerevisiae bub3 mutant strain, at 50.0 µM, stronger effect = higher value
Summary of the method: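 Growth of a checkpoint-deficient yeast mutant is measured after compound exposure. Values represent inhibition relative to vehicle.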

[6] = NCI Yeast Anticancer Drug Screen. Data for the mlh1 rad18 strain (AID 175); conditions: S. cerevisiae mlh1 rad18 strain growth inhibition; at 50.0 µM; stronger effect = higher value
Summary of the method: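 Test agents were incubated with a yeast strain of defined genotype (DNA damage repair defect). Inhibition of growth was derived by comparison with vehicle-exposed cultures.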

| Compound | growth inhibition [1] | growth inhibition [2] | growth inhibition [3] | growth inhibition [4] | growth inhibition [5] | growth inhibition [6] |
| --- | --- | --- | --- | --- | --- | --- |
| CC(=O)N1c2ccccc2S(=O)(=O)c2ccccc21 | 1.6% | 12.7% | 0.75% | -15.9% | 2.05% | – |
| CCc1cc2c(oc3c4ccccc4ccc23)c(=O)[nH]1 | -8.95% | -12.6% | -15.7% | -14.3% | -25.4% | – |
| CN1CCc2cc3c(cc2C(=O)Cc2ccc4c(c2C1)OCO4)OCO3 | -14.7% | -13.8% | -8.35% | 10.4% | -13.4% | – |
| CC(SC(C)c1ccccc1)c1ccccc1 (centres undefined) | -5.8% | -16.6% | -8.65% | -11.9% | -8.1% | – |
| CCCCCCCC(=O)OCC1OC(n2cc(F)c(=O)[nH]c2=O)C(NC(=O)OCc2ccccc2)C(O)C1O (centres undefined) | -15.1% | -13.8% | -66.8% | -7.1% | -12.4% | – |
| Cc1c(C)c2cc3c(=O)c(CCl)coc3c(C)c2oc1=O | 22.4% | 1.15% | 16% | 15.6% | -7.15% | – |
| OCC1=C(CO)CC=CC1 | -21% | 10% | 2.2% | 1.5% | -3.05% | – |
| Nc1ncc2c(n1)-c1ccccc1OC2NC1CC1 (centres undefined) | 2.5% | 12.1% | -29.2% | -5.55% | -36.2% | – |
| CC(=O)/C=C\c1ccc(-c2ccccc2)cc1 | 2.65% | -36.2% | -3.6% | -0.6% | -18.9% | – |
| COc1ccc(OC)c(NC(=O)c2ccccc2Cl)c1 | -4.85% | -1.95% | 16.7% | -13% | 48.2% | – |
| OCC(O)CNc1ncnc2ccccc12 (centres undefined) | -1.65% | -11.8% | 3.4% | -26.4% | 1.7% | – |
| O=C1NC(=O)N(C(F)(F)F)C(F)(F)N1C(F)(F)F | 1.25% | 4.55% | 3.75% | 30.9% | 5.8% | – |
| Nc1nc2c(C(=O)c3cccs3)nnn2c2cccc(Cl)c12 | -21.1% | -21.1% | -21.9% | -12.2% | -14.8% | – |
| Cc1ccc2sc3nc4ccccc4nc3c2c1 | 12.1% | 3.5% | -1.95% | -4.25% | 5.8% | – |
| O=C1OC(C(O)C(O)C(O)CO)C(O)C1O (centres undefined) | -9.65% | -29.9% | -11.7% | -40.2% | 28.3% | – |
| COC(=O)CCc1ccc(C2CO2)cc1 (centres undefined) | -1.4% | 6.15% | -9.5% | -0.2% | -11.2% | – |
| O=C(Nc1ccc(Nc2ccc(NC(=O)c3ccccc3)c3c2C(=O)c2ccccc2C3=O)c2c1C(=O)c1ccccc1C2=O)c1ccccc1 | 6.8% | -15.6% | 6.05% | 6.1% | -1.95% | – |
| COc1cccc2cc(C(=O)Nc3ccccc3)c(=N)oc12 | 2.75% | 12.7% | -31% | 9.3% | -37.9% | – |
| O=c1[nH]c2cc([N+](=O)[O-])ccc2nc1/C(=N/Nc1ccccc1)C(O)c1ccco1 (centres undefined) | 7.9% | -17.4% | 9.2% | 16.2% | 6.65% | 25.3% |
| N#CCCC(CC#N)N1CCN(C(CC#N)CCC#N)CC1 (centres undefined) | -33.5% | -48.9% | -11.8% | -6.3% | -13.1% | – |
| COc1ccc(C23CCC(=O)N2CCS3)cc1 (centres undefined) | -1.25% | -20.3% | -10.7% | 8.15% | 30% | – |
| CCOc1nc(-c2ccccc2)cc(-c2ccc(N3CCOCC3)cc2)c1C#N | 19% | 9.55% | -7.4% | -11.6% | -4.5% | – |
| O=C(/C=C/c1ccc(Cl)cc1)c1ccccc1O | -9.15% | 9.8% | -6.05% | -10.8% | -1.25% | – |
| CC(C)(C)c1c(C#N)nnc2cc(-c3ccccc3)nn12 | 7% | 8.85% | 21.9% | 25.1% | -17.3% | – |

| Compound | growth inhibition [1] | growth inhibition [2] | growth inhibition [3] | growth inhibition [4] | growth inhibition [5] | growth inhibition [6] |
| --- | --- | --- | --- | --- | --- | --- |
| CCOC(=O)Nc1nc2c(s1)c([N+](=O)[O-])cn2C | 11.6% | 7% | 17.1% | 2.45% | 4.6% | – |
| CC1=C(C(=O)NCCc2ccccc2)CC(C(=O)NCCc2ccccc2)=C(C)N1 | -9.8% | 6.4% | 5.75% | 14.5% | -13.2% | – |
| CNC(=O)/C(=C\c1ccccc1)NC(C)=O | 9% | -13.6% | 6% | -54.7% | 17.9% | – |
| CCOC(=O)c1ncn2c1[nH]c(=O)c1ccccc12 | -6.95% | -16.6% | -8.9% | 1.2% | -9.5% | -10.6% |
| COC(=O)c1ccc(N(C)CC/C(CNc2nc(N)[nH]c(=O)c2[N+](=O)[O-])=N\NC(N)=O)cc1 | 9.35% | 10.6% | -2.4% | 6.25% | -7.55% | – |
| COc1ccc(OC)c(Cc2ccc(NC(C)=O)cc2)c1 | 4.75% | -2.15% | 3.3% | -38.2% | -0.75% | – |
| CC1(C)C(=O)NC(=O)N1CO | 27.1% | 2.4% | -5.45% | 19.9% | 14.9% | – |
| Cc1[nH]c(=O)nc(N/N=C/c2ccc(O)cc2)c1C(=O)Nc1ccc(Cl)cc1 | -17.6% | -16% | -20.6% | -3.15% | -12.6% | – |
| CN(C)/N=N/c1nc2c(c(=O)n(C)c(=O)n2C)n1CC(O)CO (centres undefined) | 11.4% | 29% | 22.1% | -2.85% | 2% | – |
| CCO[Si](OCC)(OCC)c1ccccc1 | -28.7% | -21.3% | -10.7% | -5.85% | -14.5% | – |
| Clc1ccccc1C=Nc1ccccc1 | 31.2% | 11.9% | 30.7% | 20.6% | 24.7% | – |
| COc1cc2c(cc1OC)C(=O)N(c1ccc(OCCN3CCCC3)cc1)C2=O | -20.7% | -17.9% | 4.7% | 19.4% | 15.8% | – |
| Nc1nn(CC(O)CO)c(=O)s1 (centres undefined) | 4.85% | 15.7% | 2.4% | 11.8% | 8.1% | – |
| NC(N)=Nc1cccc2ccccc12 | -1.45% | 0.85% | -5.65% | -12.8% | -0.45% | – |
| COc1ccc2ccc3[nH]c4c(C)cnc(NCCCN(C)C)c4c3c2c1 | 34.8% | 43.2% | 55.9% | 18.9% | 45.9% | – |
| C=C(C(=O)O)C1CC[C@@]2(C)CC(O)CC(=C)C2C1 (some centres undefined) | 16.4% | -0.95% | -8.1% | 5.3% | -2.9% | – |
| CCOC(=O)N1Cc2cc3ccc(OC)cc3nc2C1 | 6% | -4.15% | -21.1% | -10% | -24.4% | 3.9% |
| CCN(CC)CCOc1cccc(O)c1 | -5.95% | -16.1% | -12.1% | -50.5% | -8.3% | -2.9% |
| CC(CNC(=O)c1ccccc1)(CNC(=O)c1ccccc1)[N+](=O)[O-] | 8.95% | 1.35% | -3.2% | 6.75% | 0.8% | 3.85% |
| COc1ccc(N2CCN(CC(O)COc3ccc(C(=O)Cc4ccccc4)cc3)CC2)cc1 (centres undefined) | 96.4% (active) | 96.8% (active) | 99% (active) | 86.6% (active) | 91% (active) | 96.7% (active) |
| Cc1cc(=O)c2cc(-c3ccccc3)ccc2[nH]1 | -1% | 4.4% | -13.4% | 0.05% | -1.5% | 2% |
| CCCCOC(=O)N1CCCCC1 | -9.75% | -8.15% | -17.3% | -5.9% | -14.3% | -5.75% |
| O=C(/C=C\c1ccccc1)OCC(=O)c1ccc(-c2ccccc2)cc1 | -20.1% | -2.3% | 1.9% | -34.3% | 1.1% | 4.4% |
